# Measurements taken from PubChem BioAssay (NCI).
# About 79,000 compounds went through this panel and 15% of them were active in at least one assay; those are over-represented in the sample as a whole. A number with no mark means an inactive call. The source made the active and inactive calls. Rule as the data show it: active = growth inhibition above about 70%; inactive = the rest.
# Legend:
# [1] = NCI Yeast Anticancer Drug Screen. Data for the wt1 strain (AID 149);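 also: 0% = growth of vehicle-treated wt1 cultures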; settings: S. cerevisiae wt1 strain (SPY 50644) growth inhibition, active compounds read high
# Outline: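 Growth inhibition read against vehicle controls after compound exposure of the wt1 yeast strain.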
# [2] = NCI Yeast Anticancer Drug Screen. Data for the rad50EPP+ strain (AID 151);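 also: 0% = growth of vehicle-treated control cultures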; settings: S. cerevisiae rad50 mutant strain, active compounds read high
# Outline: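 Genetically defined yeast (rad50EPP+, DNA damage repair alteration) is grown with compound, and inhibition of growth is expressed relative to vehicle-treated controls.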
# [3] = NCI Yeast Anticancer Drug Screen. Data for the mgt1 strain (AID 153); settings: S. cerevisiae mgt1 mutant growth inhibition, active compounds read high
# Outline: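 In the mgt1 strain, test compounds were added and growth inhibition was determined relative to vehicle-treated controls.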
# [4] = NCI Yeast Anticancer Drug Screen. Data for the rad50 strain (AID 155);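 also: 0% = growth of vehicle-only cultures of the same strain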; settings: S. cerevisiae rad50 strain growth inhibition, active compounds read high
# Outline: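 Readout: growth inhibition relative to vehicle-treated cultures. Compound exposure was carried out in a genetically defined yeast strain deficient in DNA damage repair.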
# [5] = NCI Yeast Anticancer Drug Screen. Data for the mec2-1 strain (AID 157); settings: S. cerevisiae mec2-1 strain, active compounds read high
# Outline: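 Each compound was tested on mec2-1 yeast, a strain altered in DNA damage repair or cell cycle control. Growth inhibition is reported relative to vehicle.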
# [6] = NCI Yeast Anticancer Drug Screen. Data for the rad14 strain (AID 159);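 also: 0% = growth of vehicle-treated control cultures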; settings: S. cerevisiae rad14 strain growth inhibition, active compounds read high
# Outline: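 Growth inhibition vs vehicle controls; genetically altered yeast strain (DNA damage repair defect) treated with test compounds.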
# [7] = NCI Yeast Anticancer Drug Screen. Data for the sgs1 mgt1 strain (AID 161);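 also: 0% = growth of cultures given vehicle only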; settings: S. cerevisiae sgs1 mgt1 strain, active compounds read high
# Outline: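 Test agents were incubated with a DNA-repair-mutant yeast strain. Growth was then read and compared against vehicle-treated controls.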
# [8] = NCI Yeast Anticancer Drug Screen. Data for the CLN2oe strain (AID 163);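 also: 0% = growth of vehicle-only control cultures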; settings: S. cerevisiae CLN2oe strain, active compounds read high
# Outline: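 First, the altered yeast strain was treated with each compound; second, its growth was measured; finally, inhibition was derived by comparison with vehicle controls.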
# [9] = NCI Yeast Anticancer Drug Screen. Data for the cln2 rad14 strain (AID 165);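 also: 0% = growth equal to vehicle treated cultures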; settings: S. cerevisiae cln2 rad14 strain, active compounds read high
# Outline: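 Test compounds were added to cln2 rad14 yeast cultures; inhibition of growth was then determined by comparison with vehicle treatment.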
# [10] = NCI Yeast Anticancer Drug Screen. Data for the bub3 strain (AID 167); settings: S. cerevisiae bub3 mutant strain, active compounds read high
# Outline: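 Readout: yeast growth inhibition, expressed relative to vehicle-only wells. The test organism is a mutant strain from a panel with lesions in DNA repair or checkpoint genes.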
# [11] = NCI Yeast Anticancer Drug Screen. Data for the wt2 strain (AID 169);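 also: 0% = growth of vehicle-treated yeast cultures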; settings: S. cerevisiae wt2 strain growth inhibition, active compounds read high
# Outline: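 The panel's yeast strains carry defined changes in DNA repair or cell cycle genes. Each strain is grown with compound, and growth loss is scored relative to vehicle.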
# [12] = NCI Yeast Anticancer Drug Screen. Data for the mlh1 strain (AID 171);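 also: 0% = growth of vehicle-treated control cultures of the same strain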; settings: S. cerevisiae mlh1 strain growth inhibition, active compounds read high
# Outline: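 Inhibition values reflect reduced yeast growth in the presence of compound, referenced to vehicle controls, using a strain chosen for its alteration in DNA repair or cell cycle control.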
# [13] = NCI Yeast Anticancer Drug Screen. Data for the sgs1 strain (AID 173);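 also: 0% = growth of vehicle-only control cultures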; settings: S. cerevisiae sgs1 mutant, active compounds read high
# Outline: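 Vehicle-treated cultures served as reference for growth inhibition of a yeast strain altered in DNA damage repair or cell cycle control after compound exposure.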
# [14] = NCI Yeast Anticancer Drug Screen. Data for the mlh1 rad18 strain (AID 175); settings: S. cerevisiae mlh1 rad18 strain growth inhibition, active compounds read high
# Outline: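 Inhibition values reflect reduced growth of mutant yeast versus vehicle-treated controls following compound exposure; the mutations affect DNA damage repair.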
# [15] = NCI Yeast Anticancer Drug Screen. Data for the rad18 strain (AID 177); settings: S. cerevisiae rad18 mutant growth inhibition, active compounds read high
# Outline: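 Steps: expose repair-mutant yeast to compound; measure growth; express as inhibition relative to vehicle control.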
# [16] = at 5.0 µM (retest, dose inferred, filed as 0.5)
# [17] = at 50.0 µM (retest, dose inferred, filed as 5.0)
smiles,measurement,setting,value
CC(C)(C)[Si](C)(C)OCC1OC(n2cnc3c(N)ncnc32)C2OC(=S)OC12 (stereo not drawn),growth inhibition,[1]; at 1.2 µM,1%
same,growth inhibition,[1]; at 3.7 µM,-1%
same,growth inhibition,[1]; at 11.0 µM,0%
same,growth inhibition,[1]; at 33.0 µM,2%
same,growth inhibition,[1]; at 100.0 µM,17%
same,growth inhibition,[2]; at 1.2 µM,-5%
same,growth inhibition,[2]; at 3.7 µM,-6%
same,growth inhibition,[2]; at 11.0 µM,-3%
same,growth inhibition,[2]; at 33.0 µM,3%
same,growth inhibition,[2]; at 100.0 µM,8%
same,growth inhibition,[3]; at 1.2 µM,-1%
same,growth inhibition,[3]; at 3.7 µM,0%
same,growth inhibition,[3]; at 11.0 µM,0%
same,growth inhibition,[3]; at 33.0 µM,-29%
same,growth inhibition,[3]; at 100.0 µM,14%
same,growth inhibition,[4]; at 1.2 µM,-1%
same,growth inhibition,[4]; at 3.7 µM,5%
same,growth inhibition,[4]; [16],5%
same,growth inhibition,[4]; at 11.0 µM,-19%
same,growth inhibition,[4]; at 33.0 µM,17%
same,growth inhibition,[4]; [17],45%
same,growth inhibition,[4]; at 50.0 µM,4.45%
same,growth inhibition,[4]; at 100.0 µM,98% (active)
same,growth inhibition,[5]; at 1.2 µM,0%
same,growth inhibition,[5]; at 3.7 µM,2%
same,growth inhibition,[5]; [16],5%
same,growth inhibition,[5]; at 11.0 µM,2%
same,growth inhibition,[5]; at 33.0 µM,7%
same,growth inhibition,[5]; [17],56%
same,growth inhibition,[5]; at 50.0 µM,40%
same,growth inhibition,[5]; at 100.0 µM,28%
same,growth inhibition,[6]; at 1.2 µM,0%
same,growth inhibition,[6]; at 3.7 µM,2%
same,growth inhibition,[6]; at 11.0 µM,3%
same,growth inhibition,[6]; at 33.0 µM,11%
same,growth inhibition,[6]; at 100.0 µM,96% (active)
same,growth inhibition,[7]; [16],5%
same,growth inhibition,[7]; [17],29%
same,growth inhibition,[7]; at 50.0 µM,11.6%
same,growth inhibition,[8]; at 1.2 µM,-2%
same,growth inhibition,[8]; at 3.7 µM,-3%
same,growth inhibition,[8]; at 11.0 µM,-1%
same,growth inhibition,[8]; at 33.0 µM,-2%
same,growth inhibition,[8]; at 100.0 µM,9%
same,growth inhibition,[9]; [16],3%
same,growth inhibition,[9]; [17],98% (active)
same,growth inhibition,[9]; at 50.0 µM,-15.6%
same,growth inhibition,[10]; at 1.2 µM,0%
same,growth inhibition,[10]; at 3.7 µM,2%
same,growth inhibition,[10]; [16],-42%
same,growth inhibition,[10]; at 11.0 µM,3%
same,growth inhibition,[10]; at 33.0 µM,3%
same,growth inhibition,[10]; [17],3%
same,growth inhibition,[10]; at 50.0 µM,48.4%
same,growth inhibition,[10]; at 100.0 µM,10%
same,growth inhibition,[11]; at 1.2 µM,-1%
same,growth inhibition,[11]; at 3.7 µM,9%
same,growth inhibition,[11]; at 11.0 µM,1%
same,growth inhibition,[11]; at 33.0 µM,2%
same,growth inhibition,[11]; at 100.0 µM,36%
same,growth inhibition,[12]; at 1.2 µM,-1%
same,growth inhibition,[12]; at 3.7 µM,-2%
same,growth inhibition,[12]; at 11.0 µM,-3%
same,growth inhibition,[12]; at 33.0 µM,0%
same,growth inhibition,[12]; at 100.0 µM,37%
same,growth inhibition,[13]; at 1.2 µM,-1%
same,growth inhibition,[13]; at 3.7 µM,2%
same,growth inhibition,[13]; at 11.0 µM,4%
same,growth inhibition,[13]; at 33.0 µM,14%
same,growth inhibition,[13]; at 100.0 µM,80% (active)
same,growth inhibition,[14]; [16],7%
same,growth inhibition,[14]; [17],22%
same,growth inhibition,[14]; at 50.0 µM,48.1%
same,growth inhibition,[15]; at 1.2 µM,-1%
same,growth inhibition,[15]; at 3.7 µM,1%
same,growth inhibition,[15]; at 11.0 µM,6%
same,growth inhibition,[15]; at 33.0 µM,22%
same,growth inhibition,[15]; at 100.0 µM,86% (active)
